# From PubChem BioAssay (Tox21)
# Active and inactive are the calls of the source. Where a call stands in place of a potency, no number is given. Calls come from the whole dose curve; as a rule, active = well fitted curve in the direction sought with a large enough effect in the repeat runs; inconclusive = weak or mixed curves; inactive = flat fitted curve, though single readings scatter.
# Assay: qHTS assay to test for compound auto fluorescence at 460 nm (blue) in HepG2 cells (AID 720687)
# Details: autofluorescence 405/460 nm, 1 h; series mostly up to 91.3 µM
# Source text: U.S. Tox21 Program National Center for Advancing Translational Sciences [NCATS] NIH Chemical Genomics Center [NCGC] U.S. Environmental Protection Agency [EPA] National Institutes of Environmental Health Sciences [NIEHS] National Toxicology Program [NTP] U.S. Food and Drug Administration [FDA] Tox21 Assay Overview: Compound auto fluorescence often interferes with screening of the compound library against various biological targets and signaling pathways. Some of these compounds may have fluorophoric properties. Such properties may interfere with the assay outputs resulting in false positives and/or negatives. To decrease such complications and ensure the compound activities are relevant in terms of biological response, the Tox21 10K compound library was screened for auto fluorescence. From the fluorophores used as reporter signals in our screening assays, the auto fluorescence equivalencies of compounds against three fluorophores have been evaluated: Triamterene, Fluorescein and Rose Bengal sodium for blue, green and red fluorescence, respectively. The fluorescence intensities were measured using Excitation/Emission wavelengths at 405/460nm, 485/535nm and 540/590nm for blue, green and red labels, respectively. This assay includes the blue fluorescence data.
# Tox21 Assay Protocol Summary: 2,000 HepG2 cells in 5 uL of culture medium (MEM containing 10% FBS) per well were dispensed into black wall/clear bottom 1536-well plates using a Multidrop Combi Dispenser (ThermoFisher Scientific, Waltham, MA). The assay plates were incubated overnight at 37 C to allow cell attachment to the well bottom, followed by the transfer of 23 nL compound or DMSO vehicle by a pintool work station (Kalypsys , San Diego, CA). After the assay plates were incubated for 1 hr at 37 C and 5% CO2, fluorescence intensities in the assay plates were measured by an Envision (PerkinElmer, Shelton, CT) plate reader using three labels for measuring blue, green and red fluorescence at […] 460, 535 and 590 nm respectively.
SMILES,Potency,"fluorescence, % of fluorescent control"
Nc1nc(CC(=O)O)cs1,inactive,–
CC(=O)Nc1ccc(/C=N/NC(N)=S)cc1,inactive,–
NC(N)=NN=C(/C=C/c1ccc([N+](=O)[O-])o1)/C=C/c1ccc([N+](=O)[O-])o1,inactive,–
CCc1nn(C2CCCCC2)c2cc(C3(C#N)CCC(C(=O)O)CC3)ccc12 (stereo not given),inactive,–
C=CCCCCCC,inactive,–
CCOC(=S)SSC(=S)OCC,inactive,–
N=C(N=C(N)N)N1CCOCC1,–,0.133% [at 18.6 µM] (inactive)
NC(N)=N/N=C/c1c(Cl)cccc1Cl,inactive,–
Cc1ccccc1N=Nc1ccc(N=Nc2c(O)ccc3ccccc23)c(C)c1,inactive,–
CCCCCCCCCCCCCCCC(=O)OC/C=C(C)/C=C/C=C(C)/C=C/C1=C(C)CCCC1(C)C,inactive,–
CN1CCN(C2=Nc3cc(Cl)ccc3Nc3ccccc32)CC1,inactive,–
CC(=O)CC(=O)c1ccccc1,inactive,–
CC[C@H](C)[C@H](N)C(=O)O,inactive,–
ClC(Cl)(Cl)c1ccc(C(Cl)(Cl)Cl)cc1,inactive,–
CCOC(=O)C1=NN(c2ccccc2)C(=O)C1,inactive,–
O=C=NC1CCC(CC2CCC(N=C=O)CC2)CC1 (stereo not given),inactive,–
CCOc1cc(OCC)c(C(=O)CCC(=O)O)cc1OCC,inactive,–
CC(=O)[C@@]1(O)CC[C@H]2[C@@H]3C[C@H](C)C4=CC(=O)CC[C@]4(C)[C@H]3CC[C@@]21C,inactive,–
Cc1cc(CC(=O)O)c(C)n1-c1ccc(Cl)cc1,inactive,–
O=CNc1ccccc1,inactive,–

SMILES,Potency,"fluorescence, % of fluorescent control"
CC1=CC(=O)/C(=C(/C)O)C(=O)O1,inactive,–
O=C(O)Cc1cc(I)c(Oc2ccc(O)c(I)c2)c(I)c1,inactive,–
C=CC[N+]1([C@H]2C[C@H]3[C@@H]4CC[C@H]5C[C@H](OC(C)=O)[C@@H](N6CCCCC6)C[C@]5(C)[C@H]4CC[C@]3(C)[C@H]2OC(=O)CC)CCCCC1,inactive,–
COc1ccc(C(C)=O)cc1,inactive,–
CCCCCCCC/C=C\CCCCCCCC(N)=O,inactive,–
O=C(c1ccccc1)c1ccc2n1CCC2C(=O)O (stereo not given),inactive,–
CCCCCCCCCCCCCCCBr,inactive,–
C[Si](C)O[Si](C)(C)O[Si](C)(C)O[Si](C)C,inactive,–
CCOC(=O)CC(C)C,inactive,–
O=[N+]([O-])c1cc[n+]([O-])cc1,inactive,–
CCCCCCc1ccc(N)cc1,inactive,–
CNS(=O)(=O)Cc1ccc2[nH]cc(CCN(C)C)c2c1,inactive,–
CC[C@]12CCCN3CCc4c(n(c5ccccc45)C(=O)C1)[C@@H]32,–,-0.0508% [at 18.6 µM] (inactive)
Oc1ccc(O)c2c(O)cccc12,inactive,–
Cc1cccc(C(C)(C)C)c1O,inactive,–
COC(=O)CSc1cc(N=c2sc(=O)n3n2CCCC3)c(F)cc1Cl,inactive,–
CC[C@@H]1C[C@H](N(Cc2cc(C(F)(F)F)cc(C(F)(F)F)c2)C(C)=O)c2cc(C(F)(F)F)ccc2N1C(=O)OC(C)C,inactive,–
CCOc1ccc2[nH]cc(C(=O)NCc3ccccc3)c(=O)c2n1,inactive,–
CC(=O)NCCCS(=O)(=O)O,inactive,–
S=C(S)NCCNC(=S)S,inactive,–
